Measured values as given in PubChem BioAssay (NCATS).
Values joined by “and” are separate entries in the source; they are usually repeats but may differ in a detail not shown here. Equal values may be shown once. Results filed as inconclusive are left out. Unmarked numbers belong to inactive results. Active and inactive are the calls of the source. Calls come from the whole dose curve; as a rule, active = well fitted activation curve with a large enough effect; inconclusive = small, poorly fitted or top-dose-only effect; inactive = no such curve, though single readings can be large or run the other way. Peptide text beside a SMILES is read from it.

What follows are molecules tested against Cellular tumor antigen p53 (Homo sapiens) (UniProt P04637) (assay: Primary qHTS for small molecule compounds that upregulate eGFP-tagged delta133p53alpha (in N-terminal) cells. (AID 2060322; note: nearly all actives have a fitted effect of over 75% in size;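 for activation: cells pre-induced with doxycycline then dosed without doxycycline; series mostly up to about 56 µM; 0% = DMSO vehicle and 100% = reference activator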)). Conditions: NCI-H358 eGFP-delta133p53alpha fluorescence, 24 h; activation: active compounds read high.
Sequence of Cellular tumor antigen p53 (Homo sapiens) (P04637 whole entry, looked up): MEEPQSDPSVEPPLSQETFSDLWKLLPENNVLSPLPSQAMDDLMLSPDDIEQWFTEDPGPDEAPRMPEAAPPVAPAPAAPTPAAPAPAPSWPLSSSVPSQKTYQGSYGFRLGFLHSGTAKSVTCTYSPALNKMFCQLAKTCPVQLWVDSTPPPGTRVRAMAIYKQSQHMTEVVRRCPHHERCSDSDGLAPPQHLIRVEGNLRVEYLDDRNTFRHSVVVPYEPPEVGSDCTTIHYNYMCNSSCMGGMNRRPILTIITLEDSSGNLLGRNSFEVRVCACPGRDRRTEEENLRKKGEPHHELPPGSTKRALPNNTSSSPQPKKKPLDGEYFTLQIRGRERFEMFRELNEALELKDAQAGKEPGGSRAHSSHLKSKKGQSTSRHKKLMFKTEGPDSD
Source text: Assay Development and Screening Technology
National Center for Advancing Translational Sciences (NCATS),
National Institute of Health (NIH), Rockville, Maryland
Cellular senescence (CS) is one of the hallmarks of aging and age-related diseases. Senescent cells are characterized by an irreversible growth arrest, an increase in senescence-associated beta-galactosidase (SA-beta-gal) activity and p16INK4a expression, an activation of the DNA damage response pathways, and the emergence of a senescence-associated secretory phenotype (SASP).
Delta133p53alpha, a human/primate-specific p53 protein isoform, delays or inhibits the induction of CS and SASP in various types of human cells, including progeria-derived fibroblasts, primary normal astrocytes, and CD8+ T lymphocytes. Induction of delta133p53alpha with small molecule compounds may provide therapeutic opportunities for inhibition of senescence/SASP-associated pathologies in progeria syndromes, astrocyte-mediated neuroprotection in neurodegenerative diseases, and possibly prevention and treatment of a wider range of senescence- and aging-associated diseases.
Here we report the development and validation of a cell-based quantitative high throughput screening (qHTS) assay in 1,536-well format. This qHTS assay uses the NCI-H358 cell line with doxycycline-inducible expression of enhanced green fluorescent protein (eGFP)-tagged delta133p53alpha, which allows efficient and highly quantitative measurement of the protein levels.
PROTOCOL TABLE (as described by Inglese J, Shamu CE and Guy RK. 2007)
SEQUENCE No. (e.g., 1, 2, 3, etc.); […] (e.g., Cells, Incubation, Reagent, etc.); VALUE; DESCRIPTION.
1; Cells; 4uL; 800 doxycycline treated cells / well in doxycycline-free media, 1536-well black, clear-bottom low base Aurora microplates.
2; Compounds; 23 nL; Kalypsis pin tool (Wako) equipped with 1536-well pin heads, 5-azacytidine positive control.
3; Incubation; 24 hr; 37C, 5% CO2; 95% relative humidity.
4; Aspiration; 1x; BioTek EL406 washer dispenser (Agilent).
5; Fixing; 3.5% paraformaldehyde, BioTek EL406 washer dispenser (Agilent).
6; Washing; 1x PBS; BioTek EL406 washer dispenser (Agilent).
7; Nuclei staining; 1:1000 dilution of Hoechst 33342 (Thermofisher), BioTek EL406 washer dispenser (Agilent).
8; Incubation; 20 min; in the dark at room temperature.
9; Washing; 2x, 1x PBS (ThermoFisher), BioTek EL406 washer dispenser (Agilent).
10; Reagent; 10 uL; 1x PBS per well, sealed with clear adhesive tape.
NOTES (numbers refer to sequence numbers above).
1. NCI-H358 cells expressing eGFP-tagged delta133p53alpha were grown in T75 culture flasks and treated with doxycycline for 24h, at 10 ng/ml for eGFP-D133p53a cells (N-terminal cell) and 100 ng/ml for D133p53a-eGFP cells (C-terminal cells). Cells were trypsinized, counted using a Counted 3 Automated Cell Counter (Thermo Fisher), and diluted to a concentration of 200,000 cells/ml. A Multidrop Combi Reagent Dispenser (ThermoFisher) was used to dispense 800 cells/well in […] of doxycycline-free media, into 1536-well black/clear bottom low base plates (AuroraMicroplates).
2. After plating cells, 23 nl of compound library, DMSO vehicle control or positive control (5-azacytidine) were transferred by Pin Tool (Wako). The plate map layout was the same for each plate: (column 1) non-doxycycline treated cells + DMSO vehicle control; (column 2) doxycycline treated cells + DMSO vehicle control baseline; (column 3) doxycycline treated cells + positive control 57.5 uM final concentration 5-azacytidine; (column 4) doxycycline treated cells + serial dilution of 5-azacytidine, 16-point 1:2 titration spanning 1.8 nM to […] final concentration; (columns 5-48) doxycycline treated cells + titration of library compounds.
3. Cells were incubated at 37 °C, 5 % CO2, 95% RH with breathable metal lid for 24h.
4-10. […] After two washes, 10 ul of 1X PBS (Thermo Fisher) was dispensed to each well. Clear adhesive plate seals (VWR) were applied and plates stored at 4 °C.
11. […]
Potency is the fitted concentration of half-maximal effect.

Question: Which activation does the source give for OCc1cccnc1 here?
Answer: -5.02%

Question: For CC1OC1P(=O)(O)O (stereo not given), which activation is on record?
Answer: 13.6%

Question: Which activation does the source give for O=C(Nc1ccc(F)c(C(F)(F)F)c1)Nc1nnc(-c2ccncc2)s1 here?
Answer: -20.5% and 5%

Question: For CCOc1ncc(F)c(=O)[nH]1, which activation is on record?
Answer: 3.95%

Question: Which activation does the source give for CC(C)(C)[C@]1(O)CCN2C[C@H]3c4ccccc4CCc4cccc(c43)[C@@H]2C1 here?
Answer: -52.3% and -59.2%

Question: With COc1cc(-c2cc(-c3cccc(O)c3)cnc2N)cc(OC)c1OC as the molecule, how does the Potency read?
Answer: 16.9 µM (active)

Question: With O=C(OC(C(F)(F)F)C(F)(F)F)N1CCN(Cc2cccc(Oc3ccccc3)c2)CC1 as the molecule, how does the activation read?
Answer: 1.43%

Question: Which activation does the source give for Cn1cnc(-c2cc3nccc(Oc4ccc(NC(=S)NC(=O)Cc5ccccc5)cc4F)c3s2)c1 here?
Answer: -7.76% and 19.6%

Question: CCc1nc(-c2cccc(C)c2)c(-c2ccnc(NC(=O)c3ccccc3)c2)s1 was tested. Which activation did it give?
Answer: 17.2%

Question: With NC(=O)C1CCCc2c1[nH]c1ccc(Cl)cc21 (stereo not given) as the molecule, how does the activation read?
Answer: 10.6%

Question: For CCOC(=O)[C@H](CCc1ccccc1)CC1(C(=O)N[C@H]2CCc3ccccc3N(CC(=O)O)C2=O)CCCC1, which activation is on record?
Answer: 6.21%

Question: How did the activation turn out when COc1ccccc1C(=O)Nc1cccc(NC(=O)c2cccc(C)c2)c1 was run?
Answer: -11.7%

Question: With Clc1ccc2c(c1)C1=NCCN1c1c(-c3noc(C4CC4)n3)ncn1-2 as the molecule, how does the activation read?
Answer: -0.477%

Question: Which activation does the source give for CCCN(CCc1ccccc1)C1CCc2c(O)cccc2C1 (stereo not given) here?
Answer: -29.6%

Question: With Cc1cnn(C)c1C(=O)Nc1cc(Nc2ccc3c(C=Cc4ccccn4)n[nH]c3c2)ccc1F as the molecule, how does the activation read?
Answer: 18.7%

Question: For CC(C)[N+]1(C)C2CCC1CC(OC(=O)C(CO)c1ccccc1)C2 (stereo not given), which activation is on record?
Answer: 3.82%

Question: For CC[C@]1(O)C[C@@H]2CN(CCc3c([nH]c4ccccc34)[C@@](C(=O)OC)(c3cc4c(cc3OC)N(C=O)[C@@H]3C45CCN4CC=C[C@](CC)([C@H]45)[C@@H](OC(C)=O)[C@]3(O)C(=O)OC)C2)C1 (stereo not given in full), which activation is on record?
Answer: -1.44%

Question: For CSCC[C@H](NC(=O)[C@H](CO)NC(=O)[C@H](CCC(=O)O)NC(C)=O)C(=O)N[C@H](C=O)CC(=O)O (Ac-ESMD-aldehyde), which activation is on record?
Answer: 12.3%

Question: With Cc1cc2nc3c(=O)[nH]c(=O)nc-3n(C[C@H](O)[C@H](O)[C@H](O)CO)c2cc1C as the molecule, how does the activation read?
Answer: -36.8%

Question: C=CC(C)(O)CO[C@@H]1O[C@H](CO)[C@@H](O)[C@H](O)[C@H]1O (stereo not given in full) was tested. Which activation did it give?
Answer: -16%

Question: CC(C)C(C(=O)N(C)C(C)C(N)=O)N(C)C(=O)C1CCCN1C(=O)/C=C/C=C/C(O)C(C)O (stereo not given) was tested. Which activation did it give?
Answer: -23.7%

Question: Which activation does the source give for C[C@H]1COc2c(N3CCN(C)CC3)c(F)cc3c(=O)c(C(=O)O)cn1c23 here?
Answer: -12.8%

Question: Which activation does the source give for CC1=C(C(=O)O)/C(=C/CO[C@@H]2O[C@H](COC(=O)/C=C/c3ccc(O)cc3)[C@@H](O)[C@H](O)[C@H]2O)C(O)C1 (stereo not given in full) here?
Answer: -17.6%

Question: With CC(C)N(CCCNC(=O)Nc1ccc(C(C)(C)C)cc1)C[C@H]1O[C@@H](n2ccc3c(N)ncnc32)[C@H](O)[C@@H]1O as the molecule, how does the activation read?
Answer: -20% and -29.1%

Question: How did the activation turn out when COc1cc(C)c(C(=O)Oc2cc(C)c(C(=O)Oc3cc(C)c(C(=O)NC(C)C(=O)O)c(O)c3)c(O[C@@H]3O[C@H](CO)[C@@H](O)[C@H](O)[C@H]3OC(C)=O)c2)c(OC)c1 (stereo not given in full) was run?
Answer: -7.63%

Question: CCOC(=O)C1=C(C)NC(C)=C(C(=O)OC)C1c1cccc([N+](=O)[O-])c1 (stereo not given) was tested. Which activation did it give?
Answer: -7.72%

Question: For CC(C)(C)NS(=O)(=O)c1ccc(-c2ccc3[nH]nc(N)c3c2)cc1, which activation is on record?
Answer: 0%

Question: CC1C(O)C(O)C2C(C(=O)OCCc3ccc(O)cc3)=COC(O[C@@H]3O[C@H](CO)[C@@H](O)[C@H](O)[C@H]3O)C12 (stereo not given in full) was tested. Which activation did it give?
Answer: 11.5%

Question: CC(C)Oc1ccc(-c2nc(-c3cccc4c3CCC4NCCC(=O)O)no2)cc1C#N (stereo not given) was tested. Which activation did it give?
Answer: 0%

Question: Which activation does the source give for C=C(C)[C@@H]1CC[C@]2(C(=O)O)CC[C@]3(C)C(CCC4[C@]5(C)C(CC[C@]43C)C(C)(C)[C@@H](O)[C@@H]5C(=O)O)C12 (stereo not given in full) here?
Answer: -18.3%

Question: CC1(O)CCC2C(C(=O)O)=COC(OC3OC(CO)C(O)C(O)C3OC(=O)/C=C/c3ccc(O)cc3)C21 (stereo not given) was tested. Which activation did it give?
Answer: -16%

Question: With O=C(NCC(=O)N1CCCCC1)Nc1ccc2nnsc2c1 as the molecule, how does the activation read?
Answer: -6.7%

Question: With Cc1c(O)cccc1C(=O)N[C@@H](CSc1ccccc1)[C@H](O)CN1C[C@H]2CCCC[C@@H]2C[C@@H]1C(=O)NC(C)(C)C as the molecule, how does the activation read?
Answer: -23%

Question: With CC1CC2(O)OC(=O)C3=C2C(CCC3)[C@@]12C[C@@H](c1ccoc1)OC2=O (stereo not given in full) as the molecule, how does the activation read?
Answer: -12.2%

Question: With O=C(O)c1cn(C2CC2)c2cc(N3CCNCC3)c(F)cc2c1=O as the molecule, how does the activation read?
Answer: 6.67%

Question: For COc1cc(N2CCC(N3CCN(C)CC3)CC2)ccc1Nc1ncc(Cl)c(-c2c[nH]c3ccccc23)n1, which Potency is on record?
Answer: 8.49 µM (active)

Question: Which activation does the source give for COC(=O)/C=C\C(=O)OC here?
Answer: -9.6%

Question: For CCOc1ccc(-c2nn3ncccc3c2-c2ccc(S(C)(=O)=O)cc2)cc1, which activation is on record?
Answer: -4.46%

Question: COc1cc2c(cc1OC)CN(CCc1ccc(NC(=O)c3cc(OC)c(OC)cc3NC(=O)c3cnc4ccccc4c3)cc1)CC2 was tested. Which activation did it give?
Answer: 1.67%

Question: How did the activation turn out when CC(=O)OC(C)(C)/C=C/C(=O)[C@](C)(O)[C@H]1C(O)C[C@@]2(C)[C@@H]3CC=C4[C@@H](C=C(O[C@@H]5O[C@H](CO)[C@@H](O)[C@H](O)[C@H]5O)C(=O)C4(C)C)[C@]3(C)C(=O)C[C@]12C (stereo not given in full) was run?
Answer: 22.3%
